Measurements reported in PubChem BioAssay AID1159580 (chemical genetic matrix, 2015).
Several values for one entry are separate records, joined by “and”; a condition that tells them apart may be missing. Identical values can stand only once. Among all 5,500 compounds or so, about 2,000 (36%) were called active. Roughly 18% stayed inconclusive and do not appear here. Cut-off read from the data, not from the text of the source: active = normalized growth mostly below about 0.91 (no sharp cut-off); inconclusive = no clear call, values can overlap the other calls; inactive = mostly above about 0.92. The list shows a part of the results.

Test: chemical genetic growth profiling, strain panel (AID 1159580);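 note: tested at 20 µM; growth read once vehicle control cultures reached saturation at 30 °C; 1 = growth at the plate median or of vehicle wells; lower values mean less growth of the strain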
Details: S. cerevisiae deletion strains, growth OD

Measured: normalized growth

CC1=CC2C(C(C)C)CCC(C)(O)C2CC1 (configuration not stated)
inactive: locus YAL013W, strain DEP1, hits give low values 1 | locus YAL021C, strain ccr4, hits give low values 0.981 | locus YAL026C, strain drs2, hits give low values 1.01 | locus YAL030W, strain snc1, hits give low values 0.989 | locus YBL061C, strain skt5, hits give low values 0.991 | locus YBR009C, strain hhf1, hits give low values 0.97 | locus YBR021W, strain FUR4, hits give low values 0.999 | locus YBR023C, strain chs3, hits give low values 0.945 | locus YBR171W, strain sec66, hits give low values 0.974 | locus YBR229C, strain ROT2, hits give low values 0.949 | locus YBR231C, strain swc5, hits give low values 1.02 | locus YBR279W, strain paf1, hits give low values 0.988 | locus YCL011C, strain gbp2, hits give low values 0.998 | locus YCL016C, strain dcc1, hits give low values 0.972 | locus YCL029C, strain bik1, hits give low values 0.953 | locus YCL061C, strain MRC1, hits give low values 1.01 | locus YCL069W, strain vba3, hits give low values 0.981 | locus YCR088W, strain abp1, hits give low values 0.996 | locus YDL005C, strain med2, hits give low values 0.998 | locus YDL035C, strain GPR1, hits give low values 0.963 | locus YDL040C, strain nat1, hits give low values 0.987 | locus YDL074C, strain BRE1, hits give low values 0.97 | locus YDL101C, strain DUN1, hits give low values 0.977 | locus YDL134C, strain PPH21, hits give low values 1.01 | locus YDL185W, strain tfp1, hits give low values 0.972 | locus YDL192W, strain arf1, hits give low values 0.934 | locus YDR001C, strain nth1, hits give low values 0.992 | locus YDR069C, strain doa4, hits give low values 1.01 | locus YDR101C, strain arx1, hits give low values 0.969 | locus YDR159W, strain sac3, hits give low values 0.915 | locus YDR162C, strain NBP2, hits give low values 0.956 | locus YDR195W, strain ref2 1.03 | locus YDR297W, strain sur2, hits give low values 0.979 | locus YDR318W, strain mcm21, hits give low values 0.959 | locus YDR334W, strain swr1, hits give low values 1.03 | locus YDR335W, strain msn5, hits give low values 0.977 | locus YDR388W, hits give low values 0.985 | locus YDR502C, strain sam2, hits give low values 1.02 | locus YEL003W, strain gim4, hits give low values 1 | locus YEL037C, strain rad23, hits give low values 0.997 | locus YEL061C, strain CIN8 (second series), hits give low values 1 | locus YEL061C, strain CIN8, hits give low values 0.974 | locus YER015W, strain faa2, hits give low values 0.991 | locus YER016W, strain bim1, hits give low values 0.998 | locus YER110C, hits give low values 0.966 | locus YER111C, strain swi4, hits give low values 0.995 | locus YER155C, strain BEM2 (second series), hits give low values 0.875 | locus YER155C, strain BEM2, hits give low values 0.992 | locus YER167W, strain BCK2, hits give low values 0.977 | locus YFR010W, strain ubp6, hits give low values 1.1 | locus YGL078C, strain dbp3, hits give low values 1.02 | locus YGL086W, strain mad1, hits give low values 0.978 | locus YGL167C, strain pmr1, hits give low values 0.98 | locus YGL173C, strain kem1, hits give low values 0.994 | locus YGL227W, strain vid30, hits give low values 0.991 | locus YGL240W, strain doc1, hits give low values 0.959 | locus YGL248W, strain PDE1, hits give low values 1.02 | locus YGL253W, strain hxk2, hits give low values 0.998 | locus YGR078C, strain PAC10, hits give low values 0.981 | locus YGR135W, strain pre9, hits give low values 1.08 | locus YGR229C, strain SMI1, hits give low values 0.969 | locus YGR252W, strain gcn5, hits give low values 1.06 | locus YHR013C, strain ard1, hits give low values 1.08 | locus YHR027C, strain rpn1, hits give low values 1.01 | locus YHR030C, strain SLT2, hits give low values 1 and 0.93 | locus YHR079C, strain IRE1 (second series), hits give low values 0.987 | locus YHR079C, strain IRE1, hits give low values 0.918 | locus YHR094C, strain hxt1, hits give low values 0.983 | locus YHR129C, strain ARP1, hits give low values 0.993 | locus YHR142W, strain chs7, hits give low values 0.916 | locus YHR200W, strain rpn10, hits give low values 1 | locus YIL066C, strain RNR3, hits give low values 0.968 | locus YIL073C, strain SPO22, hits give low values 1.04 | locus YIL125W, strain kgd1, hits give low values 0.961 | locus YIR030C, strain dcg1, hits give low values 0.981 | locus YJL092W, strain hpr5, hits give low values 0.996 | locus YJL095W, strain BCK1 (second series), hits give low values 0.995 | locus YJL095W, strain BCK1, hits give low values 1.05 and 0.947 | locus YJL115W, strain asf1, hits give low values 1 | locus YJL129C, strain trk1, hits give low values 1.01 | locus YJL134W, strain LCB3, hits give low values 0.979 | locus YJL154C, strain vps35, hits give low values 0.998 | locus YJL164C, strain tpk1, hits give low values 0.942 | locus YJL166W, strain qcr8, hits give low values 0.979 | locus YJL168C, strain set2, hits give low values 0.992
active: locus YDR137W, strain rgp1, hits give low values 0.771 | locus YDR392W, strain spt3, hits give low values 0.59
